These results are taken from PMC4336329 (PLoS ONE, 2015).

Molecules are shown by their SMILES. Among all 310,000 compounds or so, about 14,000 (4.5%) showed an effect of 50% or more. Effects have a minus sign here. This is one part of a sample in which strong results are shown more often than they occur.
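Further: peak tail current of the secondary pulse compared with the same well before compound.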

Sequence of human ether-à-go-go-related gene (hERG) potassium channel (Q12809 whole entry, looked up): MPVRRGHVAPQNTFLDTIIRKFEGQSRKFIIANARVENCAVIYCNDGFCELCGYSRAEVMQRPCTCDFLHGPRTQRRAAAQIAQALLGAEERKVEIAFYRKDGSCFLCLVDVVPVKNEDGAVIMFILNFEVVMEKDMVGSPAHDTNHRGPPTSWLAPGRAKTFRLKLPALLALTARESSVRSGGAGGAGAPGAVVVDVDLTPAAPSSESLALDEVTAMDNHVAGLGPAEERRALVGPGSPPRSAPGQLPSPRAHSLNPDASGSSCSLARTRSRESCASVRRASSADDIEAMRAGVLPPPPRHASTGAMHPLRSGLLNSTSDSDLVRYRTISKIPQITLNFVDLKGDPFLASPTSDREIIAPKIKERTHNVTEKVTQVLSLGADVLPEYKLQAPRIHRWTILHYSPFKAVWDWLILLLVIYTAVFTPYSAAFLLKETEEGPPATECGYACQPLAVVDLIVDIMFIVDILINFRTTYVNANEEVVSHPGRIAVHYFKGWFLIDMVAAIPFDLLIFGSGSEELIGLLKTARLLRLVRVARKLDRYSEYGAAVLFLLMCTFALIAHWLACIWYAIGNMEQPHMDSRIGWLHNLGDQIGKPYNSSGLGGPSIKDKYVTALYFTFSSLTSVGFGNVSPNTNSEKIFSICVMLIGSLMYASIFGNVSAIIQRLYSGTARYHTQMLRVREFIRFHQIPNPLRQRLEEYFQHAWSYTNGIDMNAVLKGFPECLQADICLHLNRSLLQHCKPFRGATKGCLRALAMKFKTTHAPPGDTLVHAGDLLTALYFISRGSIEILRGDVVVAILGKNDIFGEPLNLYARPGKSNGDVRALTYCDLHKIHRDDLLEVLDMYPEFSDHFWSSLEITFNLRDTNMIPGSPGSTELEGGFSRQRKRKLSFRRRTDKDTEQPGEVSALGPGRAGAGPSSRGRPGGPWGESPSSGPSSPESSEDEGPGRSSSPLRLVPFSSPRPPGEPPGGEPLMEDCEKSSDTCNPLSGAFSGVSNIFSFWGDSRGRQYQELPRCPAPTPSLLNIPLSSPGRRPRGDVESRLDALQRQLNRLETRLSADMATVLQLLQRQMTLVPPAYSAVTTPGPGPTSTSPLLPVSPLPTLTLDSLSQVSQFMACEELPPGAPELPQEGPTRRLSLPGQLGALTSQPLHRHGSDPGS

This test concerns the target human ether-à-go-go-related gene (hERG) potassium channel (human, UniProt Q12809). Nature of the test: primary screen, population patch clamp on CHO cells stably expressing hERG; higher = less effect of the substance.
With `Cc1cnc(CN(C)Cc2c(C(=O)N3CCCCCCC3)nc3ccc(Cl)cn23)[nH]1`, the “hERG current change (%, negative = inhibition) at 10uM” value is -29%. For `O=[N+]([O-])c1cc(S(=O)(=O)NCCN2CCOCC2)ccc1Sc1nnnn1-c1ccccc1` the value was -24.6%. The figure for `COc1ccc(-c2cc(C(=O)NCCCn3ccnc3)c3ccccc3n2)c(OC)c1` is -32%. The figure for `C=CCNc1nc(NCC)nc(N2CCOCC2)n1` is -0.791%; for `CCN(CC)S(=O)(=O)c1ccc(NC(=O)C2CCCO2)cc1` (stereo not shown) it is 6.96%; for `CCC1CCC2(CC1)NC(CO)(CO)CO2` (stereo not shown) it is 8.52%. In the case of `Cc1ccc(-c2nnc(-c3cc(C)on3)o2)cc1`, the “hERG current change (%, negative = inhibition) at 10uM” value was found to be 19.6%.

On to `CCOC(=O)C1CCCN(Cc2ccc(OC)cc2OC)C1` (stereo not shown), for which the “hERG current change (%, negative = inhibition) at 10uM” value is -52.7%. The figure for `COc1ccccc1CNC(=O)C1(NC(=O)Nc2ccc(C)cc2)CCCCC1` is 30.7%; for `CN(C)c1ccc(C2N(C(=O)N3CCOCC3)CCN2S(=O)(=O)c2ccccc2)cc1` (stereo not shown) it is 3.98%. The figure for `O=C(NCC(c1cccnc1)N1CCN(c2ccccc2)CC1)OCc1ccccc1` (stereo not shown) is -45.9%. The figure for `COc1cccc(NC(C)(C)c2nnnn2-c2c(C)cccc2C)c1` is -63.4%. Regarding `Cc1n[nH]c(C)c1S(=O)(=O)N1CCCC(C(=O)NCC2COc3ccccc3O2)C1` (stereo not shown), the “hERG current change (%, negative = inhibition) at 10uM” value is 0.365%. For `Cc1cc(=O)oc2cc(OCC(=O)N/N=C/c3ccccc3O)ccc12`, the “hERG current change (%, negative = inhibition) at 10uM” value is 23.9%. The figure for `O=C(Cn1nnc(-c2ccccc2)n1)Nc1cccc(S(=O)(=O)N2CCCC2)c1` is -2.26%; for `Cc1cc(=O)oc(C)c1C(=O)NCCN(C)Cc1ccccc1` it is 8.33%; for `CCOC(=O)C1CCCN(C(=O)Cn2cnc3c2c(=O)n(C)c(=O)n3C)C1` (stereo not shown) it is 20.3%. As to `CN(Cc1cccnc1)C(=O)Cc1ccc(NS(=O)(=O)c2cccc(C(F)(F)F)c2)cc1`, the “hERG current change (%, negative = inhibition) at 10uM” value was -57.6%. As to `COc1ccc(NC(=O)c2ccco2)cc1NC(=O)c1cccc(OC(C)C)c1`, the “hERG current change (%, negative = inhibition) at 10uM” value was -96.7%. `CN1CCN(Cc2c(C(=O)N3CCc4ccccc4C3)nc3ccc(Cl)cn23)CC1`: the “hERG current change (%, negative = inhibition) at 10uM” value is listed as -51.8%.

In the case of `CC1(C)CC2CC(C)(CN2C(=S)NC(=O)c2ccccc2Cl)C1` (stereo not shown), the “hERG current change (%, negative = inhibition) at 10uM” value is listed as 3.14%. The figure for `Cc1cccc(NC(=O)CS(=O)(=O)Cc2ccccc2)n1` is 2.58%. For `O=C(COc1ccccc1)N1CCN(c2nnc(-c3ccccc3)c3ccccc23)CC1` the value was -65.3%; for `CCc1ccc(-c2cc3c(=O)n(CC(=O)NCCCN4CCN(CC)CC4)nc(C)n3n2)cc1`, -30%. The figure for `Nc1ccc(Br)c[n+]1Cc1cccc2cccnc12.[Br-]` is -51.6%. As for `CSc1nnc2c(n1)OC(c1cccn1C)N(C(C)=O)c1ccccc1-2` (stereo not shown), the “hERG current change (%, negative = inhibition) at 10uM” value is reported as -10.1%. For `COc1ccc2c(C)c(CC(=O)N3C[C@H]4C[C@@H](C3)c3cccc(=O)n3C4)c(=O)oc2c1OC` the value was -1.03%; for `Cc1ccc(CN2CCN(C/C(Cl)=C/c3ccccc3)CC2CCO)o1` (stereo not shown), -45.2%; for `Cc1ccc(C(=O)COC(=O)CNC(=O)C(c2ccccc2)c2ccccc2)cc1[N+](=O)[O-]`, 4.33%. For `COc1cccc(CCNC(=O)C2CCCN(c3ncnc4c3nc3n4CCCCC3)C2)c1OC` (stereo not shown) the value was -74.7%. For `COc1cccc(-c2nnc(SCc3nc4ccccc4s3)n2C)c1` the value was -29%; for `Cc1ccc2[nH]c(=O)c(CC(=O)O)c(-c3ccccc3)c2c1`, 17.7%. Regarding `COc1ccccc1NC(=O)CSc1nnc(Cn2nnc(-c3ccccc3)n2)n1-c1ccccc1`, the “hERG current change (%, negative = inhibition) at 10uM” value stood at -5.02%. For `O=C(NCCc1nc2ccccc2[nH]1)/C(=C/c1ccc2c(c1)OCO2)NC(=O)c1ccccc1Cl` the value was -80.6%; for `Cc1ccc(OCC(=O)N(Cc2cccs2)C2CCS(=O)(=O)C2)cc1C` (stereo not shown), 4.21%; for `COc1ccccc1C(=O)Nc1cccc(NC(=O)c2ccccc2OC)n1`, 8.14%. The figure for `O=C1c2ccccc2NC(c2cccc(F)c2)N1Cc1ccco1` (stereo not shown) is -48.6%; for `CC1CN(c2ccc([N+](=O)[O-])cc2C#N)CC(C)O1` (stereo not shown) it is -48.6%.

Turning to `CCN(C(=O)COC(=O)C1CCN(S(=O)(=O)c2cccs2)CC1)c1ccccc1`, the “hERG current change (%, negative = inhibition) at 10uM” value is recorded as 22%. For `CCOc1ccccc1C1CC(=O)NC2=C1C(=O)CCC2` (stereo not shown) the value was 13.6%; for `Cc1cc(C)c2c(n1)SCC(=O)N2CC(=O)Nc1cc(F)ccc1F`, -7.16%; for `COc1ccc(N(CC(=O)Nc2ccc(F)cc2F)S(=O)(=O)c2c(C)nn(C)c2C)cc1`, -12.4%. The figure for `Cc1ccc(-n2nc(C)c(/C=N/NC(=O)c3cccs3)c2Cl)cc1` is 5.12%; for `CC(=O)N1N=C(c2ccccc2)CC1c1cn(Cc2ccccc2)c2ccccc12` (stereo not shown) it is -13.6%; for `OC(CCN1CCCCC1)c1ccc(-c2ccccc2)cc1` (stereo not shown) it is -56.4%. As for `CN(C)c1nc(NCc2ccccc2)nc(SCC(N)=O)n1`, the “hERG current change (%, negative = inhibition) at 10uM” value is 7.76%. For `Cc1nnc2ccc(-c3cccc(NS(C)(=O)=O)c3)nn12` the value was -17.1%; for `COc1ccc(CCNC(=O)CCS(=O)(=O)c2ccc3c(c2)NC(=O)CO3)cc1OC`, 14.5%; for `CC(=O)Nc1sc(NC(=O)c2ccccc2)nc1-c1cccs1`, 0.00438%. For `CC(=O)Oc1ccc(C2OC(=O)c3ccccc3N2C(C)=O)cc1` (stereo not shown) the value was 1.12%. For `Cn1c(C(=O)N2CCC(C(=O)N3CCN(Cc4ccc5c(c4)OCO5)CC3)CC2)cc2sccc21` the value was -60.6%; for `COc1ccc(C2=Nc3cccc4cccc(c34)N2)cc1`, 9.66%.

For `CCCC(=O)Nc1c(-c2ccccc2)c(=O)c(C)nn1-c1ccccc1`, the “hERG current change (%, negative = inhibition) at 10uM” value amounted to 10.3%. For `CCOC(=O)c1cc2c(ccn2C)n1CC(=O)N1CCC(Cc2ccccc2)CC1` the value was -24.1%; for `CCOc1cc(/C=C2/NC(=O)N(CC(=O)OC)C2=O)ccc1O`, 3.71%. For `CCn1nnc(NC(=O)c2cc3ccccc3o2)n1` the value was 4.36%; for `CC(=O)Cn1ncc(N2CCOCC2)c(Cl)c1=O`, 4.26%; for `CCOC(=O)C1(CC2CCCCO2)CCN(S(=O)(=O)c2cccc(F)c2)CC1` (stereo not shown), 29.8%.

For `Cc1c(NC(=O)c2ccc(F)cc2)c(=O)n(-c2ccccc2)n1C`, the “hERG current change (%, negative = inhibition) at 10uM” value is reported as 11.2%. The figure for `CCOC(=O)c1nc(C)n(-c2cc(Cl)cc(Cl)c2)n1` is -17.5%; for `COCCNC(=S)N1CCC(c2nc(-c3ccc(F)cc3)no2)CC1` it is -18.9%.

Turning to `COc1ccc(Nc2nc(N3CCCC3)c3ccccc3n2)cc1.Cl`, the “hERG current change (%, negative = inhibition) at 10uM” value is -70%.

On to `Cc1csc(SCC(=O)Nc2nnc(C)s2)n1`, for which the “hERG current change (%, negative = inhibition) at 10uM” value is 15%.

Take `COc1cccc(OCC(O)CN2CCN(CCO)CC2)c1.Cl` (stereo not shown): the “hERG current change (%, negative = inhibition) at 10uM” value is 15.7%. The figure for `N#CC1(NC(=O)COC(=O)CCCN=C2NS(=O)(=O)c3ccccc32)CCCCC1` is 15%; for `O=C(NNc1cc(Cl)cc(Cl)c1)C1CCC1` it is 21.9%. The figure for `Cc1ccc(C=Nc2ccc(N(C)C)cc2)o1` is -0.267%; for `Cc1cc(C=C2C(=O)N(C)C(=O)N(C)C2=O)c(C)n1-c1ccccc1` it is 17.5%; for `O=C(CN1CCCC1c1cccs1)Nc1cccc(S(=O)(=O)N2CCCC2)c1` (stereo not shown) it is -0.843%. The figure for `O=C(c1ccco1)N1CCN(C(=S)Nc2ccc(F)c(Cl)c2)CC1` is -71.9%. Take `CCCCC(=O)NC(=S)Nc1cc(C(=O)O)ccc1Cl`: the “hERG current change (%, negative = inhibition) at 10uM” value is listed as 11.2%. For `CC1CCN(CCCNC(=O)c2cc3sccc3n2C)CC1`, the “hERG current change (%, negative = inhibition) at 10uM” value is recorded as -57.3%.

For `COc1ccc(CN2CCCC(C(=O)N3CCCCC3)C2)cc1OC.O=C(O)C(=O)O` (stereo not shown), the “hERG current change (%, negative = inhibition) at 10uM” value was -25.5%.

For `CCCCCCCNC(=O)C1(CC2CC(c3cccc(Br)c3)=NO2)CCNCC1` (stereo not shown), the “hERG current change (%, negative = inhibition) at 10uM” value was -70.3%. The figure for `O=C(NCCc1nc2ccccc2[nH]1)/C(=C/c1ccc2c(c1)OCO2)NC(=O)c1ccccc1` is -71.1%; for `Cc1cccc(NC(=S)N(CCCN2CCOCC2)Cc2ccco2)c1` it is -29.9%; for `CC(C)(CC(=O)O)CC(=O)N1CCCN(c2nccc(C(F)(F)F)n2)CC1` it is 17.8%. The figure for `CCc1cccc(C)c1NC(=O)C1C2CCC(O2)C1C(=O)O` (stereo not shown) is 18.8%; for `O=C(COC(=O)CNC(=O)c1ccco1)Nc1ncc(Cl)cc1Cl` it is 7.02%. `CC(=O)Nc1ccc(CN2CCN(CCC(C)C)C(CCO)C2)cc1` (stereo not shown): the “hERG current change (%, negative = inhibition) at 10uM” value is listed as 19.7%. For `CCc1c(C)nc2ncnn2c1N1CCCC(C(=O)NCc2ccc3c(c2)OCO3)C1` (stereo not shown) the value was -37.4%. The figure for `COc1ccc(NC(=O)CN(C)CC(=O)Nc2sc3c(c2C#N)CCC3)cc1` is 0.0459%; for `CC(COc1ccccc1)N1CCC(CO)(Cc2ccccc2)CC1` (stereo not shown) it is -50.6%; for `COc1ccc(OC)c(CN2CCN(CC(=O)Nc3ccccc3C(=O)NC3CC3)CC2)c1` it is -82.5%. Regarding `CC1CCCN(C(=O)CSc2nnc3ccccn23)C1` (stereo not shown), the “hERG current change (%, negative = inhibition) at 10uM” value was 4.63%. The figure for `O=C(COc1cccc(Cl)c1)Nc1ccc2c(c1)CCC2` is -3.73%; for `COc1cccc(Nc2cc(C)c3ccccc3n2)c1` it is 6.21%; for `COc1cc2ccccc2cc1C(=O)NCCCN1CCOCC1` it is -5.9%. The figure for `O=C1NC(=O)C(CCc2ccncc2)(Cc2ccc3c(c2)OCO3)C(=O)N1CCc1ccccc1` (stereo not shown) is -32.5%. For `Cc1ccccc1NCN1C(=O)C2C3C=CC(C3)C2C1=O` (stereo not shown) the value was 6.34%; for `O=C(COc1ccc(Cl)cc1)Nc1cccc(-c2ccc(N3CCOCC3)nn2)c1`, 0.684%; for `Cc1ccc(N2C(=O)C(CN3CCCCC3)C2c2ccccc2)cc1` (stereo not shown), -62.6%.

With `Cc1csc(NC(=O)CSc2nnc(-c3ccncc3)n2C)n1`, the “hERG current change (%, negative = inhibition) at 10uM” value is -17.5%. In the case of `CC1CCN(C(=O)COc2ccc(S(=O)(=O)N3CCOCC3)cc2)CC1`, the “hERG current change (%, negative = inhibition) at 10uM” value is given as -1.39%.
